# Assay results published in PubChem BioAssay AID2734 (National Center for Advancing Translational Sciences (NCATS), 2010).
# Records with an inconclusive call do not appear. Calls of active or inactive are those of the source. The call rests on the fitted dose curve; in most records, active means well fitted inhibition curve with a large enough effect; inconclusive means small, poorly fitted or top-dose-only effect, or effect the other way; inactive means no such curve, though single readings can be large or run the other way.
# Assay: High Content Assay for Compounds that inhibit the Assembly of the Perinucleolar Compartment: DNA Intercalation/PicoGreen Displacement Assay
# Source text: High Content Assay for Compounds that inhibit the Assembly of the Perinucleolar Compartment
# NIH Chemical Genomics Center [NCGC]
# NIH Molecular Libraries Probe Centers Network [MLPCN]
# Assay Submitter (PI): Sui Huang, Northwestern University, Feinberg School of Medicine, Cell and Molecular Biology, Chicago, Illinois.
# The perinucleolar compartment (PNC) is a non-membrane-bound nuclear subdomain that is associated with but structurally distinct from the nucleolus. The PNC is a heritable trait, in which the number of PNCs per cell in daughter cells often mimics that of their mother cells. The PNC is heterogeneous in shape, is stable through interphase, disassembles during mitosis, and reassembles in early G1. […]
# Therefore, we conducted a DNA intercalation/displacement assay on the lead candidates in order to exclude compounds with this mechanism of action. […] Compounds which displace the dye will decrease fluorescence intensity and were considered DNA intercalators/displacers. In order to rule out potential fluorescence artifacts, a measurement of compound plus DNA only was also calculated. […]
# 4. A baseline signal was measured using an Envision PMT based plate reader using a 488 nm excitation filter and a 520 nm emission filter. […]
# 6. Plates were incubated at 37 C for 10 minutes prior to being read on the envision plate reader. […]
row,SMILES,outcome
1,Cc1c2ccncc2c(C)c2c1[nH]c1ccccc12,inactive
2,CCC(=NCc1cc(OC)cc(OC)c1)c1c(O)n(C)c(=O)n(C)c1=O,inactive
